Data taken from PubChem BioAssay (NCATS).
A number with no mark means an inactive call. Records with an inconclusive call do not appear. Where a call stands in place of a potency, no number is given. Activity calls are given as the source filed them. Unless noted, calls come from the whole dose curve; as a rule, active = well fitted curve in the direction sought with a large enough effect; inconclusive = small, poorly fitted or top-dose-only effect, or another doubt; inactive = no such curve, though single readings can be large; an effect the other way counts as inactive or inconclusive.

Columns and labels:
[1] = qHTS to identify inhibitors of the type 1 interferon - major histocompatibility complex class I in skeletal muscle: primary screen against the NCATS Pharmaceutical Collection (AID 1347407);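 note: luminescence of HiBiT knocked into endogenous HLA-B as interferon-induced MHC class I level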; note: potency is the fitted concentration of half-maximal effect
Outline: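 A qHTS format is used: 8-point, 1:5 compound series with 46 uM top final concentration, applied alongside 4 ng/ml IFN-beta to HLA-B*08:01-HiBiT knock-in myoblasts. Luminescence is measured after 24 h treatment.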

[2] = qHTS to identify inhibitors of the type 1 interferon - major histocompatibility complex class I in skeletal muscle: primary screen against the NCATS Mechanism Interrogation Plate v5.0 (MIPE) Libary (AID 1347411); note: nearly all actives have a fitted effect of over 65% in size; note: potency is the fitted concentration of half-maximal effect
Outline: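 Luminescence from CRISPR HiBit-tagged endogenous HLA-B in human myoblasts reported MHC class I level after 24 h of IFN-beta (4 ng/ml) plus compound. Compounds ran as 11-point 1:3 series, top 46 uM final.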

[3] = molecular target: Protein phosphatase 1D (Homo sapiens) (UniProt O15297); assay: RapidFire Mass Spectrometry qHTS Assay for Modulators of WT P53-Induced Phosphatase 1 (WIP1) (AID 1347424);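 note: amount of dephosphorylated VEPPL-S-QETFS peptide product formed by WIP1; series mostly up to about 63 µM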
Outline: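 RapidFire mass spectrometry measured dephosphorylated peptide after 5 min room-temperature reaction of 2 uM VEPPL-pS-QETFS with 10 nM WIP1 (50 mM Tris-HCl pH 7.5, 30 mM MgCl2, 0.1 mM EGTA, BSA), following 1 hr compound preincubation; 1 uM isotope-labelled product standard.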

[4] = molecular target: Protein phosphatase 1D (Homo sapiens) (UniProt O15297); assay: Rhodamine-PBP qHTS Assay for Modulators of WT P53-Induced Phosphatase 1 (WIP1) (AID 1347425)
Outline: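 Steps: enzyme with Rh-PBP sensor and compounds, room-temperature incubation of 1 hr, baseline read, addition of VEPPL-pS-QETFS (10 uM final), kinetic fluorescence reads at 525/598 nm. Activity equals final minus baseline signal.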

[5] = qHTS to identify inhibitors of the type 1 interferon - major histocompatibility complex class I in skeletal muscle: primary screen against the NCATS LOPAC collection (AID 1347405);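 note: lytic HiBiT luminescence reporting HLA-B protein level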; note: potency is the fitted concentration of half-maximal effect
Outline: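 After 24 h at 37 C with compounds (7-point, 1:4.3 dilutions, 46 uM top final) plus 4 ng/ml IFN-beta, luminescence from lytic HiBiT detection was measured. HLA-B*08:01 in C25cl48 myoblasts carried an endogenous C-terminal HiBiT tag; medium lacked dexamethasone.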

[6] = qHTS for inhibitors of adenylyl cyclases using a fission yeast platform: a pilot screen against the NCATS LOPAC library (AID 1347410)
Outline: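 Inhibition of GNAS-stimulated AC9 activity in S. pombe was inferred from derepression of a PKA-repressed fbp1-GFP reporter, measured as cytometric fluorescence after 18 h at 30C with compounds at up to 57 µM.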

[7] = Validation qHTS assay for inhibitors of Activation Induced Cytidine Deaminase (AID): UDG Counterscreen signal (AID 1347427)
Outline: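 Fluorescence at 560 nm excitation, 665 nm emission reports UDG signal after 250 mM NaOH (2x) addition and 30 min. Enzymes (AID 1 uM, UDG 2 U/mL, at 4/3x) preincubated 10 min with compound, then 4 h with 4x 250 nM DJC20/DJC23 substrate at room temperature.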

[8] = molecular target: Single-stranded DNA cytosine deaminase (Homo sapiens) (UniProt Q9GZX7); assay: Validation qHTS assay for inhibitors of Activation Induced Cytidine Deaminase (AID): AID signal (AID 1347429)
Outline: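 Compounds (final up to 114 uM) preincubated with AID plus UDG; 250 nM DJC20/DJC23 substrate mix (4x stock) added, 4 hr at room temperature, then NaOH, 30 min. Read 1 fluorescence at 540 nm excitation, 590 nm emission.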

[9] = Redox Reaction Profiling qHTS: Assay Interference Panel against the NCATS CANVASS Library (AID 1347401)
Outline: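 Redox-cycling liability assessed as DTT-driven conversion of resazurin (5 uM, with 200 uM DTT, HEPES pH 7.3) to fluorescent resorufin. Fluorescence at 525/598 nm measured initially and after 15 min dark incubation.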

[10] = qHTS for inhibitors of Rabies Virus screened against the NCATS CANVASS Library (AID 1347402; calls by dose curve; note: series mostly up to about 46 µM)

Single-stranded DNA cytosine deaminase (Homo sapiens), sequence (Q9GZX7 whole entry, looked up): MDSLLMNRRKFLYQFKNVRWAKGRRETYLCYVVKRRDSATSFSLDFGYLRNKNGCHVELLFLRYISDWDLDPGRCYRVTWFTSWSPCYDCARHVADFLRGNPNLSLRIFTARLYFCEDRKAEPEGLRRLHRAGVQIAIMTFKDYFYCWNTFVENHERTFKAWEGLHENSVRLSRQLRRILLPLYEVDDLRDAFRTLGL
Protein phosphatase 1D (Homo sapiens), sequence (O15297 whole entry, looked up): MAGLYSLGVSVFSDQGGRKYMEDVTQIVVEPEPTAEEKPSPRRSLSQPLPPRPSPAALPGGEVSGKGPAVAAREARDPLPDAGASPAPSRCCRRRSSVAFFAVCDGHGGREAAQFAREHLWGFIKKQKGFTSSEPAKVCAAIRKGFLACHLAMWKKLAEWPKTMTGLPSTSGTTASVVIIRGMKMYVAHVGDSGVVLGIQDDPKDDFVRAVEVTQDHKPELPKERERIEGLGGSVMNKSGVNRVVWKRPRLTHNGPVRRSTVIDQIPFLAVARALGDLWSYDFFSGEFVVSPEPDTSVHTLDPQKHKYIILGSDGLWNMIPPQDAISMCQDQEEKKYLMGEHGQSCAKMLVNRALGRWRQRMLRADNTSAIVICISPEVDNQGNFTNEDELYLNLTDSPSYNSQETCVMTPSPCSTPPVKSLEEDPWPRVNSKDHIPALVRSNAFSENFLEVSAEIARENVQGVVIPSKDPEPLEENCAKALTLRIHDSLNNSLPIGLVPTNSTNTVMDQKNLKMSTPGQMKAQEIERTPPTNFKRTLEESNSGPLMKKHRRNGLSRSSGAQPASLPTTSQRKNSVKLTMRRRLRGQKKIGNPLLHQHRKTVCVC

Row | SMILES | Potency [1] | Potency [2] | Potency [3] | outcome [4] | Potency [5] | outcome [6] | outcome [7] | outcome [8] | activity change, negative = inhibition [1] | activity change, negative = inhibition [3] | activity change, negative = inhibition [4] | outcome [9] | outcome [10]
1 | CN(C)[C@@H]1C(=O)C(C(N)=O)=C(O)[C@@]2(O)C(=O)C3=C(O)c4c(O)cccc4[C@@](C)(O)[C@H]3C[C@@H]12 | inactive | inactive |  |  |  |  |  |  |  |  |  |  | 
2 | COC[C@@H](NC(C)=O)C(=O)NCc1ccccc1 | inactive | inactive | inactive | inactive |  |  |  |  |  |  |  |  | 
3 | C[C@@H]1O[C@@H](O[C@H]2C[C@@H](O)[C@]3(CO)[C@H]4[C@H](O)C[C@]5(C)[C@@H](C6=CC(=O)OC6)CC[C@]5(O)[C@@H]4CC[C@]3(O)C2)[C@H](O)[C@H](O)[C@H]1O | 52.8 nM (active) | 37 nM (active) | inactive | inactive | 44.7 nM (active) | inactive | inactive | inactive |  |  |  |  | 
4 | CC[C@@H](CO)NC(=O)[C@@H]1C=C2c3cccc4[nH]cc(c34)C[C@H]2N(C)C1 | inactive |  | inactive | inactive | inactive | inactive | inactive | inactive |  |  |  |  | 
5 | O=C1NCN(c2ccccc2)C12CCN(CC1COc3ccccc3O1)CC2 (stereo unspecified) | inactive |  | inactive | inactive | inactive | inactive | inactive | inactive |  |  |  |  | 
6 | NCCc1cc(O)c(O)cc1O | inactive |  |  |  |  |  |  |  |  |  |  |  | 
7 | CCC1(C2=NCCN2)Cc2ccccc2O1 (stereo unspecified) | inactive |  | inactive | inactive | inactive | inactive | inactive | inactive |  |  |  |  | 
8 | Cc1cccc(C)c1NC1=NCCCS1 | inactive |  | inactive | inactive | inactive | inactive | inactive | inactive |  |  |  |  | 
9 | Cc1ccc(S(=O)(=O)N[C@@H](CCCCN)C(=O)CCl)cc1 | inactive |  | inactive | inactive | inactive | inactive | inactive | inactive |  |  |  |  | 
10 | CCCN1CCC[C@@H]2Cc3[nH]ncc3C[C@H]21 | inactive |  | inactive | inactive | inactive | inactive | inactive | inactive |  |  |  |  | 
11 | COc1ccc(C(CN(C)C)C2(O)CCCCC2)cc1 (stereo unspecified) | inactive |  | inactive | inactive | inactive | inactive | inactive | inactive |  |  |  |  | 
12 | NCC1(CC(=O)O)CCCCC1 | inactive | inactive | inactive | inactive | inactive | inactive | inactive | inactive |  |  |  |  | 
13 | NCC(CC(=O)O)c1ccc(Cl)cc1 (stereo unspecified) |  |  |  |  | inactive | inactive | inactive | inactive | 3.65% [at 0.727 µM] | -7.37% [at 0.505 µM] | 1.39% [at 0.575 µM] |  | 
14 | Cc1ncc(CNC(=O)N(CCCl)N=O)c(N)n1 | inactive |  | inactive | inactive | inactive | inactive | inactive | inactive |  |  |  |  | 
15 | c1ccc(C2CC2)c(OCC2=NCCN2)c1 | inactive |  | inactive | inactive | inactive | inactive | inactive | inactive |  |  |  |  | 
16 | O=c1[nH]c2ccccc2n1CCCN1CCC(n2c(=O)[nH]c3cc(Cl)ccc32)CC1 | inactive | inactive | inactive | inactive |  | inactive | inactive | inactive |  |  |  |  | 
17 | CC[C@@H](CO)NC(=O)[C@@H]1C=C2c3cccc4c3c(cn4C)C[C@H]2N(C)C1 | inactive |  | inactive | inactive | inactive | inactive | inactive | inactive |  |  |  |  | 
18 | NCC(O)c1ccc(O)cc1 (stereo unspecified) | inactive |  | inactive | inactive | inactive | inactive | inactive | inactive |  |  |  | inactive | inactive
19 | CNCC(O)c1ccc(O)cc1 (stereo unspecified) | inactive | inactive | inactive | inactive | inactive | inactive | inactive | inactive |  |  |  |  | 
20 | CCCN1CCC[C@@H]2Cc3nc(N)ncc3C[C@H]21 | inactive |  | inactive | inactive | inactive | inactive | inactive | inactive |  |  |  |  | 
21 | Cc1cccc(C)c1NC(=O)CN1CCCC1=O | inactive | inactive | inactive | inactive | inactive | inactive | inactive | inactive |  |  |  |  | 
22 | CC(O)(CS(=O)(=O)c1ccc(F)cc1)C(=O)Nc1ccc(C#N)c(C(F)(F)F)c1 (stereo unspecified) |  | inactive |  |  | inactive | inactive |  |  |  |  |  |  | 
23 | CN1C[C@H](CNC(=O)OCc2ccccc2)C[C@@H]2c3cccc4c3c(cn4C)C[C@H]21 | inactive |  | inactive | inactive | inactive | inactive | inactive | inactive |  |  |  |  | 
24 | Nc1ccncc1 | inactive |  | inactive | inactive | inactive | inactive | inactive | inactive |  |  |  |  | 
